# Reference: PubChem BioAssay (NCATS)
# Several values for one entry are separate records, joined by “and”; a condition that tells them apart may be missing. Equal values may be shown once. Records with an inconclusive call do not appear. A call without a number means that no potency is given here. Activity calls are given as the source filed them. Calls come from the whole dose curve; as a rule, active = well fitted curve in the direction sought with a large enough effect; inconclusive = small, poorly fitted or top-dose-only effect, or another doubt; inactive = no such curve, though single readings can be large; an effect the other way counts as inactive or inconclusive.
# How the values were obtained:
# [1] = Primary qHTS for inhibitors of nuclear receptor binding SET domain protein 2 (NSD2) in an isogenic RCH-ACV NSD2 p.E1099K mutant (9B) (AID 1645876); note: nearly all actives have a fitted effect of over 70% in size; note: potency is the fitted concentration of half-maximal effect
# [2] = Primary qHTS for inhibitors of nuclear receptor binding SET domain protein 2 (NSD2) in an RCH-ACV wild type WT cells (2C) (AID 1645877); note: nearly all actives have a fitted effect of over 70% in size; note: potency is the fitted concentration of half-maximal effect
# [3] = biological target: Glutathione peroxidase 1 (Homo sapiens) (UniProt P07203); test: Primary qHTS Assay for Inhibitors of Recombinant Selenoprotein Glutathione Peroxidase 1 (GPX1) (AID 1845191); note: nearly all actives have a fitted effect of over 65% in size; note: potency is the fitted concentration of half-maximal effect
# Outline: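 GR-coupled readout: NADPH consumption tracked by fluorescence, ex 340/em 450 nm, at t=0 and after 15 min at RT. Final mix 10 nM GPX1, 1 mM GSH, 0.5 mM CHP, 0.5 mM NADPH, 100 nM GR, 0.01% BSA, following 30 min enzyme–compound preincubation.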
# [4] = biological target: Phospholipid hydroperoxide glutathione peroxidase GPX4 (Homo sapiens) (UniProt P36969); test: Primary qHTS Assay for Inhibitors of Recombinant Selenoprotein Glutathione Peroxidase 4 (GPX4) (AID 1845192); details: outcome: dose series up to 50 µM unless noted; note: nearly all actives have a fitted effect of over 65% in size
# Outline: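 Steps: GPX4 plus compound, 30 min RT; add GR/GSH/NADPH master mix; start with cumene hydroperoxide; read 340/450 nm fluorescence at 0 and 15 min. Finals were 200 nM GPX4, 1 mM GSH, 0.5 mM CHP, 0.5 mM NADPH, 100 nM GR.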
# [5] = biological target: Metallo-beta-lactamase type 2 (Klebsiella pneumoniae) (UniProt C7C422); test: qHTS to identify inhibitors of the New Delhi Metallo-beta-lactamase (NDM): assay validation screen against the NCATS LOPAC Collection (AID 1794843)
# Outline: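 Absorbance at 485 nm from nitrocefin turnover (50 uM solution added), read at plateau, gives the read-out. Compounds in DMSO were incubated first with 2 nM final NDM-1 in pH 7.0 HEPES buffer containing 1 uM ZnSO4 and 0.01% Tween20.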
# [6] = biological target: Rap guanine nucleotide exchange factor 3 (Homo sapiens) (UniProt O95398); test: Confirmatory qHTS for agonist of cAMP-regulated guanine nucleotide exchange factor 3 (EPAC1) (AID 1645881);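 note: EPAC1 catalysed release of BODIPY-GDP from Rap1B seen as fluorescence loss; nearly all actives have a fitted effect of over 75% in size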
# [7] = biological target: Rap guanine nucleotide exchange factor 4 (Homo sapiens) (UniProt Q8WZA2); test: Confirmatory qHTS for agonist of cAMP-regulated guanine nucleotide exchange factor 4 (EPAC2) (AID 1645884);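 note: nucleotide exchange releases bodipy-GDP from Rap1 and this lowers its fluorescence; nearly all actives have a fitted effect of over 65% in size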
# [8] = biological target: Rap guanine nucleotide exchange factor 4 (Homo sapiens) (UniProt Q8WZA2); test: Confirmatory qHTS for antagonist of cAMP-regulated guanine nucleotide exchange factor 4 (EPAC2) (AID 1645885); note: nearly all actives have a fitted effect of over 25% in size; note: potency is the fitted concentration of half-maximal effect
# [9] = biological target: Rap guanine nucleotide exchange factor 3 (Homo sapiens) (UniProt O95398); test: Counterscreen qHTS for agonist of cAMP-regulated guanine nucleotide exchange factor 3 (EPAC1) (AID 1645889); note: nearly all actives have a fitted effect of over 40% in size
# Outline: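 Rap1B–BODIPY-GDP (250 nM) with 50 uM GDP; compounds pin-transferred to 9.74 nM–152 uM final (activator) or from 7.32 nM upwards (inhibitor). Fluorescence Ex/Em 480/540 nm read at 5 and 30 min, then after adding cAMP or buffer, at room temperature.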
# [10] = NCATS anti-infectives library activity on HEK293 viability as a counter-qHTS vs the C. elegans viability qHTS (AID 1745854);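 note: HEK293 cells exposed to compounds for 24 hr before the viability read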
# Outline: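 Counter-screen for cytotoxicity: HEK293, 24 hr, 37C, compounds up to 41.7 uM final (a dilution series, 1:5). Readout CellTiter-Glo luminescence, 10 min RT. Digitonin control, 83.3 uM final.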
# [11] = biological target: Catechol O-methyltransferase (Homo sapiens) (UniProt P21964); test: Confirmatory Screen for Target Class Profiling of Small Molecule Inhibitors of Methyltransferases (AID 1745852); details: MTase-Glo luminescence, SAH detection, recombinant enzyme; measured here: COMT max response; stronger effect = lower value
# [12] = biological target: Guanidinoacetate N-methyltransferase (Homo sapiens) (UniProt Q14353); test: as above; details: MTase-Glo luminescence, SAH detection, recombinant enzyme; at 57.3 µM (top of the series)
# [13] = biological target: Nicotinamide N-methyltransferase (Homo sapiens) (UniProt P40261); test: as above; details: MTase-Glo luminescence, SAH detection, recombinant enzyme; measured here: NNMT max response; stronger effect = lower value
# [14] = biological target: Phenylethanolamine N-methyltransferase (Homo sapiens) (UniProt P11086); test: as above; details: MTase-Glo luminescence, SAH detection, recombinant enzyme; measured here: PNMT max response; stronger effect = lower value
# [15] = biological target: Rap guanine nucleotide exchange factor 3 (Homo sapiens) (UniProt O95398); test: Confirmatory qHTS for antagonist of cAMP-regulated guanine nucleotide exchange factor 3 (EPAC1) (AID 1645880); note: nearly all actives have a fitted effect of over 55% in size
# Outline: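 Released BODIPY-GDP fluoresces less than Rap1-bound BODIPY-GDP; the signal is followed at 480/540 nm at 5-min intervals over 30 min, after 5 min at room temperature. Reactions contain 100 nM EPAC1, 250 nM RAP1B-BODIPY-GDP and 50 uM GDP; results are normalized to ATA and DMSO.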
# Phospholipid hydroperoxide glutathione peroxidase GPX4 (Homo sapiens), sequence (P36969 whole entry, looked up): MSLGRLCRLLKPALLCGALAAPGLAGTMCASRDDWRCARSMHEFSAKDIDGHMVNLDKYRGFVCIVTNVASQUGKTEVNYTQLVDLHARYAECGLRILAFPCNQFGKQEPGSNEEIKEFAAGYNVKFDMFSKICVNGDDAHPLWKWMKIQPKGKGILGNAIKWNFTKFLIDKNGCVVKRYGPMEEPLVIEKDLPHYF
# Rap guanine nucleotide exchange factor 3 (Homo sapiens), sequence (O95398 whole entry, looked up): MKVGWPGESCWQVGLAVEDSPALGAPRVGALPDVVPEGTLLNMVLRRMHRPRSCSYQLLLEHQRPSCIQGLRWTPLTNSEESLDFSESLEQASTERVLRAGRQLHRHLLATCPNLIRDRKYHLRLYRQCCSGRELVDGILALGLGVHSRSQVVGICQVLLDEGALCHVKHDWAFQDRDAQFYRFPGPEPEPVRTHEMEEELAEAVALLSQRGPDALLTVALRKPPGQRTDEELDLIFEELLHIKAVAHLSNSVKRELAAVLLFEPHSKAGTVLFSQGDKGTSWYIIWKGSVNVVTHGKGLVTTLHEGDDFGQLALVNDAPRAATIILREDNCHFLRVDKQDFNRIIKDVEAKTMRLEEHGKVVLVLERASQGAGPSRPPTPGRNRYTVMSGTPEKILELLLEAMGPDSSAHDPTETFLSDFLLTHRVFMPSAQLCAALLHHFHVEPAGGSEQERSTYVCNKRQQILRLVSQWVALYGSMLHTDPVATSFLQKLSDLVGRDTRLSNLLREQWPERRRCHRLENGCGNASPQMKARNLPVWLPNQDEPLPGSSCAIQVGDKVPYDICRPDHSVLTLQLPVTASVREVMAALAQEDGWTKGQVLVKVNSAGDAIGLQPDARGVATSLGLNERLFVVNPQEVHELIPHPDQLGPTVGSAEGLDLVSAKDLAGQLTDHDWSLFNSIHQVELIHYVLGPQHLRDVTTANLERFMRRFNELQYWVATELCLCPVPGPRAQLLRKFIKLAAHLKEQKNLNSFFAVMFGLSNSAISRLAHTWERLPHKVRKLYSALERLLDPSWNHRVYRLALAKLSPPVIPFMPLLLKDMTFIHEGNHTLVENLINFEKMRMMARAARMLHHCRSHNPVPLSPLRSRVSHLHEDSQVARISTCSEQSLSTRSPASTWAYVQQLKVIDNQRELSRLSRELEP
# Metallo-beta-lactamase type 2 (Klebsiella pneumoniae), sequence (C7C422 whole entry, looked up): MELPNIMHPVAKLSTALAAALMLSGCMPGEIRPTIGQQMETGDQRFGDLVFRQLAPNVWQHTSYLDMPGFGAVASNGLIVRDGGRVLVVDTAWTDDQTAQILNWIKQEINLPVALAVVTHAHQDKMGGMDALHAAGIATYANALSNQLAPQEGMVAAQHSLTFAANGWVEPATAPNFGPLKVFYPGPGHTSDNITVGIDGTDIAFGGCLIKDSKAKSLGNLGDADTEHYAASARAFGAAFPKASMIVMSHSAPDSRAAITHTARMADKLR
# Glutathione peroxidase 1 (Homo sapiens), sequence (P07203 whole entry, looked up): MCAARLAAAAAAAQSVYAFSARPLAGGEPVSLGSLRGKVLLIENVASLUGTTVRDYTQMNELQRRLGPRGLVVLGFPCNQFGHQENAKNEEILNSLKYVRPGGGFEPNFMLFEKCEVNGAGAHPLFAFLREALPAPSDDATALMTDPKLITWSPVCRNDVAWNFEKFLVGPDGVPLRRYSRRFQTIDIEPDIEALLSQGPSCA
# Rap guanine nucleotide exchange factor 4 (Homo sapiens), sequence (Q8WZA2 whole entry, looked up): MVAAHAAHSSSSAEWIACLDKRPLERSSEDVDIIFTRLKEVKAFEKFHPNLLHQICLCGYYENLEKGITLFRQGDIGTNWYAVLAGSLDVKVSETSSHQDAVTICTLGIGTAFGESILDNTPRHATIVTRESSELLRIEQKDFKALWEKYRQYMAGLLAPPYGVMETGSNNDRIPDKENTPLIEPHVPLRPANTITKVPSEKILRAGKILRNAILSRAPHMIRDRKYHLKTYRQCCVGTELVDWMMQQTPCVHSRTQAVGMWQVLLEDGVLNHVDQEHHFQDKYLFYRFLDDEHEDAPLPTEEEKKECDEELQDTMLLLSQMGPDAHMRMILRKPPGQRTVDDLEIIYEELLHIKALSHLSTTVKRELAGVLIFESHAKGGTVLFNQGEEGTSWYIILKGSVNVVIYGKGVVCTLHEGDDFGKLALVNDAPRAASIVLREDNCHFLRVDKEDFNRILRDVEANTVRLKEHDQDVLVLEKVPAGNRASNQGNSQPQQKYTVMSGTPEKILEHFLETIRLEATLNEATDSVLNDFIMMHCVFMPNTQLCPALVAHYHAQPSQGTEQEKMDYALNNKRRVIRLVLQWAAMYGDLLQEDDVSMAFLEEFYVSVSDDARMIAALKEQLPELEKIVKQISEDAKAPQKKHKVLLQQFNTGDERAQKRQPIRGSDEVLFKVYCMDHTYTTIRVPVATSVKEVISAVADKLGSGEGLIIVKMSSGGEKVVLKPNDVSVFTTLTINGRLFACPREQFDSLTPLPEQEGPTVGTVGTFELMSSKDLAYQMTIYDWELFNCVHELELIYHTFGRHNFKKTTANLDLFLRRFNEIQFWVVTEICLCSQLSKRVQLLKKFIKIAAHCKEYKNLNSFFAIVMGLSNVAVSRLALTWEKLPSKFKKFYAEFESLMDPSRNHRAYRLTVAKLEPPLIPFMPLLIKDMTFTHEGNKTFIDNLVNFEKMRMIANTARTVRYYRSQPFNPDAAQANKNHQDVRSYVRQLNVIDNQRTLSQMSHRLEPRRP
# Phenylethanolamine N-methyltransferase (Homo sapiens), sequence (P11086 whole entry, looked up): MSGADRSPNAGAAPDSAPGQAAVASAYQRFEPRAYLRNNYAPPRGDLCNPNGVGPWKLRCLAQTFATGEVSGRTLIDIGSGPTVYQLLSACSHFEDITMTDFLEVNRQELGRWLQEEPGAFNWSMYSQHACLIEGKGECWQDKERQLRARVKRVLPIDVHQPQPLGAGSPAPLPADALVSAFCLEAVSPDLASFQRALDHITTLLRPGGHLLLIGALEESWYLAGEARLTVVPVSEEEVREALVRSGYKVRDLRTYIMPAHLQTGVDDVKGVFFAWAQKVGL
# Catechol O-methyltransferase (Homo sapiens), sequence (P21964 whole entry, looked up): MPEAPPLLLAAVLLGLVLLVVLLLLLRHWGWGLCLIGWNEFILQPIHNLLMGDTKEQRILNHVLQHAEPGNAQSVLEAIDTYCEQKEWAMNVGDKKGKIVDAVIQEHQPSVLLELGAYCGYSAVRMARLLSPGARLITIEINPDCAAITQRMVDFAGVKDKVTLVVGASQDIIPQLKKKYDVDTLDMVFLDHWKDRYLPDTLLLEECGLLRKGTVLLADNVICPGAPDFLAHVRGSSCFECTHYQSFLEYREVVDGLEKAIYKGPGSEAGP
# Nicotinamide N-methyltransferase (Homo sapiens), sequence (P40261 whole entry, looked up): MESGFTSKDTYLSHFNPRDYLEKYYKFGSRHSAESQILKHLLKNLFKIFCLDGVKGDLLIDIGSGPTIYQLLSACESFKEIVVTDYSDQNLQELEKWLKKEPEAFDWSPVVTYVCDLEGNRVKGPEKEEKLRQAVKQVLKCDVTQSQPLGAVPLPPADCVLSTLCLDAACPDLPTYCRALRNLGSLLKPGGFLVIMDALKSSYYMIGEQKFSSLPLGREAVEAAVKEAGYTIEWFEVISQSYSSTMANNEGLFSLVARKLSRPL
smiles,measurement,setting,value
CCn1nc(C(=O)O)c(=O)c2cc3c(cc21)OCO3,Potency,[1],inactive
same,Potency,[2],inactive
same,Potency,[3],inactive
same,outcome,[4],inactive
CC(=O)OCC1=C(C(=O)O)N2C(=O)[C@@H](NC(=O)Cc3cccs3)[C@H]2SC1,Potency,[1],inactive
same,Potency,[2],inactive
same,Potency,[3],10.1 µM (active)
same,outcome,[4],inactive
Cc1ccc(=O)n(-c2ccccc2)c1,Potency,[1],inactive
same,Potency,[2],inactive
same,Potency,[3],inactive
same,outcome,[4],inactive
COCCc1ccc(OCC(O)CNC(C)C)cc1 (stereo not given),Potency,[1],inactive
same,Potency,[2],inactive
same,outcome,[4],inactive
C[N+](C)(C)CCCCCCCCCC[N+](C)(C)C,Potency,[1],inactive
same,Potency,[2],inactive
same,Potency,[3],inactive
same,outcome,[4],inactive
Cc1nnc(SCC2=C(C(=O)O)N3C(=O)[C@@H](NC(=O)Cn4cnnn4)[C@H]3SC2)s1,Potency,[1],inactive
same,Potency,[5],inactive
same,Potency,[3],20.2 µM (active)
same,outcome,[4],inactive
CCN(CC)CCOCCOC(=O)C1(c2ccccc2)CCCC1,Potency,[1],inactive
same,Potency,[3],inactive
same,outcome,[4],inactive
COCC(=O)O[C@]1(CCN(C)CCCc2nc3ccccc3[nH]2)CCc2cc(F)ccc2[C@@H]1C(C)C,Potency,[1],10.6 µM (active)
same,Potency,[2],9.44 µM (active)
same,outcome,[4],inactive
CCOC(=O)C1=C(C)NC(C)=C(C(=O)OC)C1c1cccc(Cl)c1Cl (stereo not given),Potency,[6],inactive
same,Potency,[7],inactive
same,Potency,[8],49.4 µM (active) and 47.8 µM (active)
same,outcome,[9],inactive
same,Potency,[3],inactive
same,outcome,[4],inactive
OCCN1CCN(CCCN2c3ccccc3C=Cc3ccccc32)CC1,outcome,[10],inactive
same,Potency,[5],inactive
same,Potency,[3],inactive
same,outcome,[4],inactive
CCc1cccc(N(C)C(N)=Nc2cccc3ccccc23)c1,activity,[11],-0.0494%
same,"activity change, negative = inhibition",[12],4.76%
same,activity,[13],-4.43%
same,activity,[14],1.17%
same,Potency,[5],inactive
same,Potency,[3],inactive
same,outcome,[4],inactive
CN(C)CC/C=C1\c2ccccc2COc2ccccc21,outcome,[4],inactive
C[C@]12CCC(=O)C=C1CC[C@@H]1[C@@H]2CC[C@@]2(C)[C@H]1CC[C@]2(O)C(=O)CO,Potency,[5],inactive
same,Potency,[3],inactive
same,outcome,[4],inactive
Cc1cccc(C)c1NC(=O)C(C)N (stereo not given),outcome,[15],inactive
same,Potency,[6],inactive
same,Potency,[7],inactive
same,Potency,[8],inactive
same,Potency,[5],inactive
same,Potency,[3],inactive
same,outcome,[4],inactive
c1cc(CN2CCCCC2)cc(OCCCNc2nc3ccccc3s2)c1,outcome,[4],inactive
CN(C)CCCN1c2ccccc2Sc2ccccc21,Potency,[5],inactive
same,outcome,[4],inactive
CN(C)[C@@H]1C(=O)C(C(N)=O)=C(O)[C@@]2(O)C(=O)C3=C(O)c4c(O)ccc(Cl)c4[C@@H](O)[C@H]3C[C@@H]12,activity,[11],-43.5%
same,"activity change, negative = inhibition",[12],8.05%
same,activity,[13],-3.56%
same,activity,[14],2.12%
same,Potency,[5],inactive
same,outcome,[4],inactive
CNCCCN1c2ccccc2CCc2ccccc21,outcome,[10],inactive
same,Potency,[5],inactive
same,outcome,[4],inactive
CN1CCN(C2=Nc3ccccc3Oc3ccc(Cl)cc32)CC1,Potency,[5],inactive
same,Potency,[3],inactive
same,outcome,[4],inactive
CN1C[C@H](C(=O)N[C@]2(C)O[C@@]3(O)[C@@H]4CCCN4C(=O)[C@H](Cc4ccccc4)N3C2=O)C[C@@H]2c3cccc4[nH]cc(c34)C[C@H]21,Potency,[3],inactive
same,outcome,[4],inactive
CCNC(=O)N1CCN(CCCC(c2ccc(F)cc2)c2ccc(F)cc2)CC1,outcome,[4],inactive
